# Source: PubChem BioAssay
# HTT cytoprotect – Huntington cell model cytoprotection by ATP luminescence; PC12 HTT-Q103 induced, cytoprotection, ATP luminescence, 40 h; Potency, µM (titrated, usually from 56.4 µM), inactives show cytoprotection (ATP increase), usual class: activators; actives 0.14% (n = 230,000); active means well fitted curve in the direction sought with a large enough effect; inconclusive means small, poorly fitted or top-dose-only effect, or another doubt; inactive means no such curve, though single readings can be large; an effect the other way counts as inactive or inconclusive; further: % of control where 0% means no effect; nearly all actives have a fitted effect of over 45% in size
#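 PC12 cells with ecdysone-inducible HTT exon 1 Q103-GFP, induced with 100 nM tebufenozide and co-treated with library compounds in a dose series (1536-well, 1500 cells/well). Cytoprotection read as ATP content by ATPlite luminescence.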
# LMNA splice mod – LMNA splicing modulation; actives 0.01% (n = 200,000); Potency, µM (doses to about 46.1 µM), for the others: top-dose ratio change, negative = inhibition, hits mostly inhibitors; HeLa LMNA splicing GFP/RFP minigene ratio, 48 h; AID 1487; active means well fitted inhibition curve with a large enough effect in the signal ratio, with a control signal flat, not every such curve was filed as active; inconclusive means small, poorly fitted or top-dose-only effect, or effect the other way, or a change in a side signal; the % refers to the signal ratio; further: on the % scale 0 is the no-effect control and ±100 the full control effect
#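 Read-out is the ratio of GFP to DsRed2 object intensity, acquired by 488 nm laser-scanning cytometry on HeLa lamin A-EGFP minigene reporter cells. Compound incubation 48 hrs at 37 °C in Opti-MEM with 2% FBS; DMSO 0.5% final.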
# HPGD block – blocks human HPGD enzyme activity. P15428. Potency, µM, for the others: at the highest dose activity change, negative = inhibition, hits mostly inhibitors. AID 894. actives 4.3% (n = 150,000). purified HPGD, NADH fluorescence kinetic, PGE2 substrate; further: on the % scale 0 is the no-effect control and ±100 the full control effect
#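 NADH formation kinetics: reaction with 30 uM PGE2 and 1 mM NAD+ (final), 20 nM enzyme, Tris-HCl pH 8 with Tween 20, after 15 min compound preincubation at room temperature. Fluorescence change, last versus first of five reads.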
# HttQ103 aggreg – mutant huntingtin aggregation inhibition; PC12 HttQ103-GFP aggregates, Acumen cytometry, 40 h; Potency, µM (top dose mostly 46.1 µM), inactives show top-dose activity change, negative = inhibition, hits mostly inhibitors; actives 1.1% (n = 220,000); active means well fitted curve in the direction sought with a large enough effect; inconclusive means small, poorly fitted or top-dose-only effect, or another doubt; inactive means no such curve, though single readings can be large; an effect the other way counts as inactive or inconclusive; further: on the % scale 0 is the no-effect control and ±100 the full control effect; nearly all actives have a fitted effect of over 60% in size
#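 Multiplexed with ATP-based cell death, this channel scores GFP aggregates in PC12 cells expressing inducible HTTex1-Q103-GFP. Induction used 100 nM tebufenozide; compounds were tested in concentration series.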
# JMJD2E inh – blocks human JMJD2E demethylase activity | B2RXH2 | JMJD2E catalytic domain, FDH-coupled NADH fluorescence (FDH is formaldehyde dehydrogenase) | Potency, µM (doses to about 57.1 µM), without a hit: at the top dose activity change, negative = inhibition, usual class: inhibitors | actives 1.6% (n = 230,000);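 further: 0% = wells with enzyme and -100% = buffer wells without enzyme; nearly all actives have a fitted effect of over 50% in size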
# ALDH1A1 block – ALDH1A1 (human) enzyme inhibition. Purified ALDH1A1, NADH fluorescence, propionaldehyde substrate. actives 7.3% (n = 220,000). AID 1030. Potency, µM (doses to about 75.3 µM), for inactives: at the top dose activity, negative = inhibition, most hits filed as inhibitors. P00352;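 further: plate controls were no enzyme wells and a reference inhibitor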
# Target sequence (P00352 whole entry, looked up): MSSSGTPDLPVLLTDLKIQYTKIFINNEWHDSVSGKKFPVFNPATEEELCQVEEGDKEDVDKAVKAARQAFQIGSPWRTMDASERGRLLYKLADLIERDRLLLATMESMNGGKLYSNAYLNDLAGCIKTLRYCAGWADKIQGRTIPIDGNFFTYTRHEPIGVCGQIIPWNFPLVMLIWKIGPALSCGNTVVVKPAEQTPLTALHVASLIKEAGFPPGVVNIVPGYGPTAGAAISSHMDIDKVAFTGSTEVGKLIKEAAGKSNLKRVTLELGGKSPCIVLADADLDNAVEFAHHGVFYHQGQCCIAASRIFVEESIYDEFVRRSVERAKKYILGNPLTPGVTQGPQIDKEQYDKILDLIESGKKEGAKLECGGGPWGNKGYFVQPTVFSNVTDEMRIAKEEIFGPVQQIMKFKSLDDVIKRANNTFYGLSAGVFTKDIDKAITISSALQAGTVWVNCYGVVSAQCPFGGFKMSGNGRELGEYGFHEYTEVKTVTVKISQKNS
# The depositor's hits bear a star; u = inconclusive; x = no result shown; ! = not confirmed by another sample; [ ] = remark or other dose. Rows were chosen to be rich in hits. Some 9.2% of all compounds tested hit in one or more screens of this group. Unless noted, the call rests on the fitted dose curve; in most records, active means well fitted inhibition curve with a large enough effect (not every such curve was filed as active); inconclusive means small, poorly fitted or top-dose-only effect, or another doubt; inactive means no such curve, though single readings can be large or run the other way. Potency means the concentration at half of the fitted maximal effect.
SMILES,HTT cytoprotect,LMNA splice mod,HPGD block,HttQ103 aggreg,JMJD2E inh,ALDH1A1 block
O=C(c1ccc(Oc2ccc([N+](=O)[O-])cc2Cl)cc1)N1CCCC1,-19%,x,x,12%,4%,22µM*
O=C(c1cc2ncc(CCCl)cn2n1)N1CCCCCC1,x,10%,1µM*,10%,u,u
Cc1[nH]nc2c1C(c1ccc(-c3ccccc3C#N)o1)C(C#N)=C(N)O2 (stereo unspecified),-24%[10 µM],-20%,x,-9%,u,11µM*
COc1ccc(CNC(=O)CCCN2C(=O)CSc3c2c(C)nn3-c2ccccc2)cc1,x,-4%[46 µM],x,x,x,x
Clc1cccc(CNc2ncnc3c2nc2n3CCCC2)c1,x,-10%[46 µM],x,x,x,x
Cc1cc(C(=O)CCl)c(C)n1-c1cccc([N+](=O)[O-])c1,4%[10 µM],-12%[46 µM],x,u,-29%,0.32µM*
O=S(=O)(NCC1CCCO1)c1cnc(Cl)c(Br)c1 (stereo unspecified),x,15%,-10%,-13%,15%,u
CCC(c1nnc(SCC(=O)NCCc2ccc(Cl)cc2Cl)o1)N(C)C (stereo unspecified),-9%[10 µM],5%,14µM*,3%,-1%,16µM*
CCOC(=O)CSc1nc2cc3c(cc2c(=O)n1CCCCCC(=O)NCc1ccc(OC)cc1)OCO3,x,-7%[46 µM],x,x,x,x
O=C(O)c1c[nH]c2cc(OCc3ccccc3)ccc2c1=O,-5%[10 µM],x,u,x,x,u
COc1ccc2c(c1)c1nnc(SCC(=O)N3C(C)CCCC3C)nc1n2C (stereo unspecified),-19%[10 µM],-21%,11µM*,-12%,4%,u
CCOC(=O)/C(C#N)=C\C1=C(N2CCCC2)CC(C)(C)OC1,4%[1.9 µM],-4%,-21%,3%,u,14µM*
COc1cccc(CNc2cccc3cccnc23)c1O,8%[1.9 µM],8%,32µM*,u,-2%,u
CCN(CC(=O)NC(=O)NCc1ccco1)Cc1nc2ccccc2c(=O)[nH]1,-12%,18%,-24%,7%,-21%,10µM*
Cc1cc(C(=O)Nc2ccc(N3CCOCC3)c(Cl)c2)c(C)o1,-6%[10 µM],-4%[46 µM],x,3%[9.22 µM],-4%,-2%
CCOC(=O)C1CCN(C(=O)Cn2c(=O)cc(C)c3c(C)nn(C)c32)CC1,x,1%[46 µM],x,x,x,x
Nc1ccc(N2CCCCC2)c2nonc12,7%[10 µM],9%[46 µM],x,2%[9.22 µM],-3%,7.9µM*
COc1ccc(S(=O)(=O)Nc2nc3c(s2)CCCC3)cc1,-44%,x,x,-29%,11%,u
COc1ccc(NC(=O)c2ccccc2F)cc1Cl,x,-3%,u,-4%[9.22 µM],0%,-4%
BrC(/C=N/N1CCN(Cc2ccccc2)CC1)=C/c1ccccc1,27%[10 µM],x,x,26%[9.22 µM],3%,x
C=C[C@@H](C)[C@](C)(O)c1ccccc1,u,x,-8%,x,15%,0%
Cc1ccccc1C(=O)N1CCN(c2ncnc3c2cnn3-c2ccccc2)CC1,-8%,u,-4%,u,-5%,7.9µM*
COc1ccc(S(=O)(=O)N(CC(=O)Nc2ccccc2Cl)Cc2ccccc2)cc1,x,6%[46 µM],x,x,x,x
Cc1cc(NC(=O)C2CC2)n(-c2nc3ccccc3s2)n1,-14%[10 µM],-9%[46 µM],x,-13%,-10%,u
N#Cc1ccc(CN2CCC3(CC2)CCN(C(=O)c2cc(C(F)(F)F)cc(C(F)(F)F)c2)CC3)cc1,-5%,x,-5%,x,x,1%
SMILES,HTT cytoprotect,LMNA splice mod,HPGD block,HttQ103 aggreg,JMJD2E inh,ALDH1A1 block
COC(=O)c1ccccc1COn1c(=O)c(C)[n+]([O-])c2ccccc21,11%,-3%,-4%,u,-14%,22µM*
CCN(CC)S(=O)(=O)c1c(OC)cc(C)c(Cl)c1C,3%[10 µM],x,x,11%[9.22 µM],3%,5%
CC(C)C[C@H](NC(=O)[C@@H](NC(=O)N[C@@H](Cc1ccccc1)C(=O)O)[C@H]1CCN=C(N)N1)C(=O)N[C@H](C=O)Cc1ccccc1,-1%,x,x,x,x,x
CCOC(=O)C1CCCN(C(=O)CCS(=O)(=O)c2cc3c(cc2Cl)NC(=O)CO3)C1 (stereo unspecified),x,15%[46 µM],x,x,x,x
NC(=S)NNc1c(F)c(F)c(F)c(F)c1F,-5%[10 µM],15%[46 µM],x,16%,3%,8.9µM*
Cc1cc(=O)n(C2CCS(=O)(=O)C2)[nH]1 (stereo unspecified),-5%[10 µM],x,x,-6%[9.22 µM],22µM*,23%
N[C@@H](CSS(=O)(=O)O)C(=O)O,1%,x,28µM*,x,u,-1%
O=C(/C=C/c1cccc([N+](=O)[O-])c1)NCCSCc1ccc(Cl)cc1Cl,-3%[10 µM],u,-8%,-3%,-1%,u
CCCN1CCN(C(=O)c2nn(-c3ccc(OC)cc3)c(=O)c3c2c2ccccc2n3C)CC1,-23%,x,x,10%,5%,0%
CC1=Nc2ccccc2N=C(NC(=O)CSc2nnnn2-c2ccccc2)C1c1ccccc1 (stereo unspecified),10%,u,-14%,-2%,4%,4.5µM*
Cc1ccc(C(=O)c2cc([N+](=O)[O-])ccc2N2CCCCC2)cc1,-73%[10 µM],u,-9%,1%,-1%,20µM*
Cc1cc(C(=O)CN2C(=O)NC(CC(C)C)C2=O)c(C)n1-c1ccccc1F (stereo unspecified),-23%,-2%[46 µM],x,-6%,9%,6.3µM*
